Ecoli rRNA inh: selective bacterial rRNA inhibition in E. coli | E. coli WT GFP vs humanized-ribosome RFP mutants, fluorescence, 24 h; hits give low values; DMSO median 0, no signal -100 | GFP signal change (wild-type ribosome), % (test concentration not listed) | 350,000 compounds, 1.6% hits;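 active = significant combined selectivity score with lowered wild-type GFP, culture density cut under 30%, mutant RFP and density less affected; inactive = any of these conditions unmet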
ADAM17 inh: inhibitors of human ADAM17 | recombinant ADAM17, EDANS/DABCYL FRET peptide cleavage | P78536 | inhibition, % at 6.95 µM | 370,000 compounds, 0.83% hits;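 active = inhibition above the mean of compounds lying between control limits plus 3 SD, set per campaign, cut at about 8.5% in these data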
Target sequence (P78536 215-824 limits assumed): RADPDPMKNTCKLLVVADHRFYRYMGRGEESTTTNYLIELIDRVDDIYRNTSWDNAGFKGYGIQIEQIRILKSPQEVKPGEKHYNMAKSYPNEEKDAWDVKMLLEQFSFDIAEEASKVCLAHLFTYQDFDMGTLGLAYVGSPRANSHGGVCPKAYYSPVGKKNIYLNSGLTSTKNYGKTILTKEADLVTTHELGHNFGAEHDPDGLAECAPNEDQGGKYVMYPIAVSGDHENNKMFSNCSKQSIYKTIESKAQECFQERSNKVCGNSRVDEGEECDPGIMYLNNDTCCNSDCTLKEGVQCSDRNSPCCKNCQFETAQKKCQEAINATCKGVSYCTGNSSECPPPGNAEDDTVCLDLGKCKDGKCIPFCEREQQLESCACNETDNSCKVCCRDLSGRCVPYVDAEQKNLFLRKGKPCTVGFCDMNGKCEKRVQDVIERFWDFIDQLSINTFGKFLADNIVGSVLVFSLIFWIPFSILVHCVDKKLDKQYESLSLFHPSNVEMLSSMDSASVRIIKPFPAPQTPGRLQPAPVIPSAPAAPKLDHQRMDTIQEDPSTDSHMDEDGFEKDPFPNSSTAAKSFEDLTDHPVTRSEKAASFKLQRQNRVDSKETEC
FGF22 binding: binders of recombinant human FGF22 by thermal shift. Q9HCT0. SYPRO orange fluorescence; percent of sucrose octasulfate shift, DMSO zero. 340,000 compounds, 1.5% hits. activity (Tm shift, normalised), % at 9.99 µM. AID 651658;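 active = mean Tm shift, scaled 0 neutral to 100 positive control, at about 1.3% or above, every replicate too, limit read from the data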
ADAM10 inh: inhibits human ADAM10; inhibition, % at 7 µM; recombinant ADAM10, EDANS/DABCYL FRET peptide cleavage, 3 h; 370,000 compounds, 0.62% hits;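 active = inhibition above a per-campaign cutoff equal to the mean of compounds falling between control-based bounds plus 3 SD, cut at about 20% in these data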
KLK7 zymogen act: activates the human kallikrein-7 zymogen; P49862; purified proKLK7, EDANS-DABCYL substrate fluorescence; 100% is mature enzyme control, 0% vehicle; activation, % at 7 µM; 370,000 compounds, 0.9% hits; AID 652039;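 active = activation above the mean of all tested compounds plus 3 SD, computed per campaign excluding outliers beyond control limits, cut at about 13% in these data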
Of the large screens only hits and unclear results are named; the others gave an inactive call. This is a sample that favours compounds with a hit; in the whole collection about 3.8% have one here.

COc1ccc2c3c(n(C)c2c1)[C@H](CO)N(C)CC31CCN(S(=O)(=O)c2cccs2)CC1	none (no result: ADAM17 inh, ADAM10 inh, KLK7 zymogen act)
O=C(/C=C/c1ccccc1Cl)NCc1ccccc1	none (no result: Ecoli rRNA inh, FGF22 binding)
N#CC(c1ccccn1)c1ncc(C(F)(F)F)cc1Cl (stereo unspecified)	FGF22 binding 43.4
CCOc1ccc(NC(=O)C2C(C(=O)O)C3(Cl)C(Cl)=C(Cl)C2(Cl)C3(Cl)Cl)cc1 (stereo unspecified)	none (no result: FGF22 binding)
CC(C)(C)OC(=O)CNC(=O)c1nc[nH]c1C(=O)NCc1ccc(CNC(=O)OC(C)(C)C)cc1	none
COc1ccc2c(COC(=O)CC3Sc4ccccc4NC3=O)cc(=O)oc2c1 (stereo unspecified)	FGF22 binding 44
Cc1ccc(NS(=O)(=O)c2cc(NC(=O)c3ccc4c(c3)NC(=O)CS4)ccc2Cl)c(C)c1	FGF22 binding 43
COc1ccc(NC(=O)C2=C(C)NC(=O)NC2c2cccs2)c(OC)c1 (stereo unspecified)	FGF22 binding 44
COc1ccc(NC(=O)Nc2cccc3c2O[C@H](CN(C)C(=O)Nc2c(C)noc2C)[C@@H](C)CN([C@@H](C)CO)C3=O)cc1	none (no result: ADAM17 inh, ADAM10 inh, KLK7 zymogen act)
Cc1noc(N)c1C1(O)C(=O)N(C(C)C)c2ccccc21 (stereo unspecified)	FGF22 binding 43.1
Cc1ccc(-c2n[nH]c(=S)n2/N=C/c2cccs2)cc1	Ecoli rRNA inh -33.2
Cc1ccccc1S(=O)(=O)N1CC[C@@H]2[C@@H](CO)Nc3ccc(-c4ccccc4F)cc3[C@@H]21	none (no result: ADAM17 inh, ADAM10 inh, KLK7 zymogen act)
C[C@@H]1CN([C@H](C)CO)C(=O)c2c(c3ccccc3n2C)-c2ccccc2CO[C@@H]1CN(C)Cc1ccc(C(F)(F)F)cc1	FGF22 binding 1.4 (no result: ADAM17 inh, ADAM10 inh, KLK7 zymogen act)
COc1ccc(C(=O)OCC(=O)N2C(C)CCCC2C)cc1[N+](=O)[O-] (stereo unspecified)	FGF22 binding 43.4 (no result: Ecoli rRNA inh)
COc1ccc(Nc2nc(C(=O)NCc3ccco3)cs2)cc1	Ecoli rRNA inh -44.4
O=C(/C=C/c1ccc([N+](=O)[O-])cc1)OCc1cnc(-c2ccccc2)o1	FGF22 binding 43.7
CC(NCc1ccccc1Cl)C(=O)Nc1ccc(C#N)cc1 (stereo unspecified)	Ecoli rRNA inh -29.1
O=C1c2ccccc2CCC12OC2c1ccc([N+](=O)[O-])cc1 (stereo unspecified)	FGF22 binding 44
CCCN1C[C@@H](C)[C@H](OC)CN(C)C(=O)c2cc(NC(=O)Nc3ccccc3F)ccc2OC[C@H]1C	none (no result: ADAM17 inh, ADAM10 inh, KLK7 zymogen act)
O=C1c2ccccc2CCC12OC2c1ccncc1 (stereo unspecified)	none (no result: Ecoli rRNA inh)
CCOC(=O)c1cnc2ccccc2c1Nc1ccc(C(=O)O)cc1	FGF22 binding 44
COc1nc(Nc2ccc(O)cc2)nc(OC(C(F)(F)F)C(F)(F)F)n1	none (no result: Ecoli rRNA inh, FGF22 binding)
Cc1ccc(NC(=O)CCS(=O)(=O)c2ccc3c(c2)NC(=O)C(C)S3)cc1Cl (stereo unspecified)	none
O=C(NCCc1ccccc1)c1ccc2c(c1)N(Cc1ccccc1)C(=O)CS2=O (stereo unspecified)	none
CS(=O)(=O)N1CCN(C(=O)Nc2ccccc2)CC1	FGF22 binding 43
COc1cc(C)ccc1S(=O)(=O)N1CCN(C23CC4CC(CC(C4)C2)C3)CC1	Ecoli rRNA inh -32.1
COc1ccc(N2C(=O)c3n[nH]c(C)c3C2c2ccc(F)cc2)cc1 (stereo unspecified)	Ecoli rRNA inh -32
C[C@H](CO)N1C[C@H](C)[C@@H](CN(C)C(=O)Nc2ccc(F)cc2)OCCCC[C@H](C)Oc2ccc(N(C)C)cc2C1=O	none (no result: ADAM17 inh, ADAM10 inh, KLK7 zymogen act)
O=C(c1ccc(F)cc1)N1CC(=O)N2[C@H](CO)[C@H](c3ccc(C#CC4CCCCC4)cc3)[C@H]2C1	none (no result: ADAM17 inh, FGF22 binding, ADAM10 inh, KLK7 zymogen act)
COc1ccc(N2CC(C)Cn3c2nc2c3c(=O)n(CCN3CCOCC3)c(=O)n2C)cc1 (stereo unspecified)	none (no result: Ecoli rRNA inh, FGF22 binding)
O=C(C[C@@H]1CC[C@@H]2[C@H](COC[C@H](O)CN2Cc2ccccc2F)O1)N[C@@H]1CCN(Cc2ccccc2)C1	none (no result: ADAM17 inh, ADAM10 inh, KLK7 zymogen act)
COc1cccc(-c2nnc(SCCC(=O)O)n2C)c1	none (no result: Ecoli rRNA inh, FGF22 binding)
CCCNC1(C(N)=O)CCN(Cc2ccccc2)CC1	FGF22 binding 43
O=C(NCc1nnc2c3ccccc3c(-c3ccccc3)nn12)c1ccccc1Cl	FGF22 binding 44.3

Compound activity deposited in PubChem BioAssay by several laboratories.
